Reference: PubChem BioAssay AID1745849 (National Center for Advancing Translational Sciences (NCATS), 2022)
Among all 2,100 compounds or so, about 320 (15%) were called active. Roughly 52% stayed inconclusive and do not appear here. Calls come from the whole dose curve; as a rule, active = well fitted cell-killing curve with a large enough effect; inconclusive = small, poorly fitted or top-dose-only effect, or effect the other way; inactive = flat fitted curve, though single readings scatter. This is one part of the list.

Experiment: Viability Counterscreen for CMV-Luciferase Assay of Inhibitors of ATXN expression; note: nearly all actives have a fitted effect of over 55% in size
Conditions: HEK-293 CMV-luciferase cells viability, protease fluorescence, 24 h; activity change, negative = cytotoxicity: at the top concentration
Method in brief: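 Luminescence read-out: SteadyGlo added, 5 min RT, measured in CMV-luciferase HEK-293 cells after 24 hr compound treatment (several concentrations). Viability counterscreen: 25 uM Gly-Phe-7-amino-4-trifluoromethylcoumarin, 30 min at 37 degree C, fluorescence ex 405/em 540 nm.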
% is set by controls: 0 for no effect and ±100 for the full control effect; potency is the fitted concentration of half-maximal effect.

SMILES | Potency | activity change, negative = cytotoxicity
NC(=O)c1c(NC(=O)c2ccc(S(=O)(=O)N3CCOCC3)cc2)sc2c1CCCCC2 | – | -7.77% (inactive)
CCn1c2ccccc2c2cc(/C=C(/C#N)C(N)=S)ccc21 | – | -29.2% (inactive)
c1ccc(-c2sc3ccccc3c2-c2ccc(OCCN3CCCC3)cc2)cc1 | 35.5 µM (active) | –
Cc1ccccc1Oc1cc(NC(=O)CCCn2nc(C)c([N+](=O)[O-])c2C)cc([N+](=O)[O-])c1 | – | -13% (inactive)
CC(Oc1ccc(F)cc1)C(=O)Nc1nc(-c2ccccn2)cs1 (stereo unspecified) | 7.94 µM (active) | –
OC(c1ccc(Cl)cc1)c1ncc(-c2cccc(C(F)(F)F)c2)[nH]1 (stereo unspecified) | – | 6.35% (inactive)
CN1CCC(N(C)C(=O)c2ccc(Cl)c(S(=O)(=O)N3CCc4ccccc43)c2)CC1 | – | -12.2% [at 57.5 µM] (inactive)
O=C(NNc1ccnc2cc(Cl)ccc12)C1CCCCC1 | – | -3.47% (inactive)
COc1ccccc1CNc1nc(NCc2ccc(NC(C)=O)cc2)c2sccc2n1 | – | -1.81% (inactive)
CCOc1ccccc1NC(=O)CCCc1nc2ccccc2c(=O)[nH]1 | – | -24.3% (inactive)
COC(=O)c1ccc(Oc2nc(NC(C)C)nc(N(C)C)n2)cc1 | – | -16.8% (inactive)
O=c1c2ccccc2sc2c(CO)ccc(NCCN3CCCCC3)c12 | 25.1 µM (active) | –
CC(=O)N1CCCc2cc(S(=O)(=O)N3CCCC(C(=O)N4CCN(c5cc(C)ccc5C)CC4)C3)ccc21 (stereo unspecified) | – | -28.6% (inactive)
CC(=O)NC(c1ccco1)c1cc(Cl)c2cccnc2c1O (stereo unspecified) | – | -1.71% [at 57.5 µM] (inactive)
CC(=O)c1cc(CN2CCC(C(=O)Nc3cccc(-c4cscn4)c3)CC2)cs1 | – | -11.1% [at 57.5 µM] (inactive)
Cn1c(CO)cnc1S(=O)(=O)Cc1ccc([N+](=O)[O-])cc1 | – | -1.7% [at 57.5 µM] (inactive)
Nc1nc(NCCc2ccccc2)nc(NCc2ccccc2)c1[N+](=O)[O-] | – | -23.9% [at 57.5 µM] (inactive)
Cc1ccccc1NC(=O)CSc1n[nH]c(-c2ccccn2)n1 | 20 µM (active) | –
COc1cnc(-c2ccccn2)nc1NC(C)C | 6.31 µM (active) | –
CC(C)C(=O)NC(c1ccccc1)c1cc([N+](=O)[O-])c2cccnc2c1O (stereo unspecified) | 20 µM (active) | –
CCc1ccc(C(=O)NNC(=O)C2CCN(c3ncnc4sc(C)c(C)c34)CC2)cc1 | – | -11% (inactive)
Cc1onc(-c2c(F)cccc2Cl)c1C(=O)Nc1nnc(C(F)(F)F)s1 | – | -23.3% (inactive)
CC(C)CC(NC(=O)c1ccc(Cl)cc1)C(=O)OCC(=O)c1ccc2c(c1)NC(=O)CO2 (stereo unspecified) | 14.1 µM (active) | –
Cc1nc(-c2c(C(F)(F)F)noc2-c2ccc(O)cc2O)cs1 | – | -5.74% [at 57.5 µM] (inactive)

SMILES | Potency | activity change, negative = cytotoxicity
Cc1ccc2nc(NC(=O)CSCC(=O)OCC(=O)c3ccc(Br)cc3)sc2c1 | – | 16.3% [at 57.5 µM] (inactive)
O=C(N/N=C/c1ccc([N+](=O)[O-])o1)c1ccc2c(c1)OCO2 | 17.8 µM (active) | –
CC(C)C[C@H](N)c1cn([C@@H](CCCCN)C(=O)N2CCNCC2)nn1 | – | 6.2% (inactive)
Cc1nc2ccc(NC(=O)c3ccc(S(=O)(=O)N(C)c4ccccc4)cc3)cc2s1 | – | -14% (inactive)
Cn1c(=O)c2c(nc(SCCN3CCOCC3)n2Cc2cccc3ccccc23)n(C)c1=O | – | 3.04% (inactive)
COc1ccc(/C=C/C(O)=C2/C(=O)N(C)C3(C)CC2c2ccccc2O3)cc1 (stereo unspecified) | – | 0.775% [at 57.5 µM] (inactive)
Cc1ccc(N=Nc2ccc(O)c3ncccc23)cc1 | 10 µM (active) | –
Cc1c(N/N=C(\C#N)C(=O)c2ccccc2)c(=O)n(-c2ccccc2)n1C | 11.2 µM (active) | –
O=[N+]([O-])c1cc(Cl)c(O)c2ncccc12 | 11.2 µM (active) | –
NS(=O)(=O)c1ccc(N2N=C(c3ccccc3)CC2c2ccc(F)cc2)cc1 (stereo unspecified) | – | 12.7% (inactive)
CCCC/C(C)=N/NC(=O)c1cn(-c2ccccc2)nc1-c1ccccc1 | – | -5.57% (inactive)
CCCC(=O)N1CCCC(c2cc(C(=O)Nc3ccccc3)no2)C1 (stereo unspecified) | – | -9.15% [at 57.5 µM] (inactive)
COc1ccc(CC2C(=O)NC(C)C(=O)N(C)C3Cc4ccc(cc4)Oc4cc(ccc4O)CC(C(=O)NC(C)C(=O)NC(C)C(=O)N2C)N(C)C3=O)cc1 (stereo unspecified) | 0.316 µM (active) | –
CCN(CC)S(=O)(=O)c1ccc(C(=O)Nc2ccc(Cc3ccncc3)cc2)cc1 | – | 3.95% [at 57.5 µM] (inactive)
CN(CC(=O)Nc1cccc(F)c1)CC(=O)Nc1cccc2ccccc12 | – | -9.2% [at 57.5 µM] (inactive)
COc1cccc(OCC(=O)Nc2cc(Cl)ccc2Oc2ccccc2)c1 | – | 27.8% (inactive)
CCC(CC)C(=O)c1c[nH]c(C(=O)NCc2ccccn2)c1 | – | 3.69% [at 57.5 µM] (inactive)
Cc1nc2ccccc2c(=O)n1/N=C/c1c(O)ccc2oc3c(c12)CCCC3 | – | -28.7% [at 57.5 µM] (inactive)
COc1ccc(-c2nnc(NC(=O)c3ccc(S(=O)(=O)N4COCC4(C)C)cc3)o2)cc1 | – | -19.2% (inactive)
Cc1ccc(C(C)C)c(OCc2ccc(C(=O)N/N=C/c3cccc(O)c3O)cc2)c1 | 3.98 µM (active) | –
COc1ccc(OCc2cccc(C(=O)Nn3cc([N+](=O)[O-])cn3)c2)cc1 | – | -10.4% (inactive)
CC1(C)Cc2c(c(-c3ccco3)nc3sc4c(NCCN5CCOCC5)ncnc4c23)CO1 | – | -20.2% [at 57.5 µM] (inactive)
O=C(N/N=C\c1cc(Br)ccc1O)c1ccc(S(=O)(=O)N2CCCCC2)cc1 | – | 9.4% (inactive)
N=c1ccn(CC(=O)c2ccc(-c3ccccc3)cc2)cc1 | – | -17.4% (inactive)

SMILES | Potency | activity change, negative = cytotoxicity
Oc1c(C(Nc2cccc(C(F)(F)F)c2)c2cccnc2)ccc2cccnc12 (stereo unspecified) | – | -27.3% [at 57.5 µM] (inactive)
Cn1c(SCC(=O)N/N=C/c2ccc([N+](=O)[O-])s2)nnc1-c1ccc(Cl)cc1 | 10 µM (active) | –
Oc1c(C(Nc2cccc(C(F)(F)F)c2)c2ccncc2)ccc2cccnc12 (stereo unspecified) | 8.91 µM (active) | –
CC(C)(O)C#Cc1ccc([C@@H]2C[C@H]3CN(c4ccccc4)C(=O)[C@]34CCCN24)s1 | 11.2 µM (active) | –
Cc1c(C(=O)NCc2ccc(C(F)(F)F)cc2)sc(=O)n1Cc1cccc(F)c1 | – | 12% [at 57.5 µM] (inactive)
COc1cc(C#Cc2c(-c3cncn3C)n(C)c3ccc(-c4ccc(CN5CCOCC5)cc4)cc23)cc(OC)c1 | – | 3.5% (inactive)
CCc1nc2ccc(C(=O)N(C)Cc3ccccc3)cn2c1N(C)Cc1ccc(OC)cc1 | – | -22.3% [at 57.5 µM] (inactive)
Cc1cc(SCC(=O)N/N=C/c2ccc(O)cc2O)nc2ccccc12 | 12.6 µM (active) | –
COCC(C)n1c(C)cc(C(=O)COC(=O)c2cccn2C)c1C (stereo unspecified) | – | 6.82% (inactive)
CCCc1ccc(O)c(N=Cc2cc(Br)cc(OCC)c2O)c1 | – | -3.44% [at 57.5 µM] (inactive)
COc1ccc(CNc2ncnc3c2[nH]c2ccccc23)cc1 | 14.1 µM (active) | –
COc1ccc(Br)cc1C(=O)NC(=S)Nc1ccc(CN2CCOCC2)cc1 | – | -23.8% [at 57.5 µM] (inactive)
Cc1ccc(C(=O)N(CCCN(C)C)c2nc3ccc(Cl)cc3s2)cc1C | 22.4 µM (active) | –
CCOC(=O)c1sc2nc(CSc3ccccc3)nc(NCCN(C)C)c2c1C | – | -19.6% [at 57.5 µM] (inactive)
CCOc1ccccc1NC(=O)N1CCC(c2nc3ccccc3[nH]2)CC1 | – | -9.53% (inactive)
O=C(N/N=C/c1cc(Cl)ccc1O)c1cccnc1 | – | -5% (inactive)
N=c1n(CCN2CCCCC2)c2ccccc2n1CC(O)c1ccc(Cl)c(Cl)c1 (stereo unspecified) | 20 µM (active) | –
CC(NC(=O)Nc1cccc([N+](=O)[O-])c1)c1ccc2c(c1)OCO2 (stereo unspecified) | – | -13.9% (inactive)
O=C(CSc1n[nH]c(-c2ccccn2)n1)Nc1ccc(F)cc1 | 17.8 µM (active) | –
CCn1cc(C(=O)NCc2cccc(F)c2)c(=O)c2cc(F)c(N3CCN(C(=O)c4ccco4)CC3)cc21 | 22.4 µM (active) | –
O=C(NCc1ccco1)c1ccc(-c2cccc(Cl)c2)o1 | – | -7.88% [at 57.5 µM] (inactive)
CCOc1ccc(/C=C/[N+](=O)[O-])c2ccccc12 | 20 µM (active) | –
CC[n+]1c(/C=C/c2c[nH]c3ccccc23)ccc2cc(C)ccc21 | 12.6 µM (active) | –
Cc1cc(OCC(=O)NC(C)c2ccccc2)ccc1[N+](=O)[O-] (stereo unspecified) | – | 1.14% (inactive)

SMILES | Potency | activity change, negative = cytotoxicity
Oc1ccc2ccccc2c1/C=C/c1ccc2c(Br)cc(Br)c(O)c2n1 | – | 12.1% [at 57.5 µM] (inactive)
O=[N+]([O-])c1ccc(O)c(/C=N\N=C2c3ccccc3-c3ccccc32)c1 | 10 µM (active) | –
CN1CCN(c2ccc(-c3cc(NC=O)c4ncc(-c5ccc(F)c(Cl)c5)n4c3)cc2)CC1 | – | -4.43% [at 57.5 µM] (inactive)
CNc1ccccc1C(=O)OC(C)C(=O)Nc1ccc(Cl)cn1 (stereo unspecified) | – | -0.359% (inactive)
CN(Cc1ccccc1)C(=O)c1ccc(Nc2nc(C(N)Cc3ccccc3)cs2)nc1 (stereo unspecified) | 10 µM (active) | –
Cc1ccc(NC(=O)COc2ccc(/C=C3/SC(=Nc4ccccc4)N(Cc4cccnc4)C3=O)cc2)cc1 | 17.8 µM (active) | –
O=C1/C(=C/c2ccncc2)CCC/C1=C\c1ccncc1 | 5.62 µM (active) | –
O=C(NCCc1csc(-c2cccnc2)n1)c1cccc(Cl)c1 | – | -14.5% [at 57.5 µM] (inactive)
C=CCc1cccc(CNc2nc3ccccc3n2C(C)C)c1O | – | -1.07% [at 57.5 µM] (inactive)
O=C(Nc1ccccc1NC(=O)NC1CCCCC1)NC1CCCCC1 | 20 µM (active) | –
O=C(NC(=S)N1CCN(c2ccc(F)cc2)CC1)c1cccs1 | – | -10.7% (inactive)
C/C(=N\NC(=O)CSCc1ccc([N+](=O)[O-])cc1)c1ccccc1O | – | -13.5% (inactive)
O=c1ccc2ccccc2c2ccccc12 | 10 µM (active) | –
CCc1sc(C(=O)Nc2nc(-c3ccccn3)cs2)cc1C | 11.2 µM (active) | –
CC1CCN(Cc2c(C(=O)N/N=C/c3cc(Br)ccc3O)nnn2-c2nonc2N)CC1 | – | -14% (inactive)
CCOC(=O)c1c(NC(=O)COC(=O)c2ccccc2NC)sc(C(=O)N(C)C)c1C | – | -3.31% (inactive)
CN(c1ccc(OCC(=O)N2CCN(c3ccc(F)cc3)CC2)cc1)S(=O)(=O)c1cccs1 | – | 11.3% (inactive)
COc1ccc(-c2n(CC(=O)OC3CC(C)CCC3C(C)C)c3ccccc3[n+]2C)cc1 (stereo unspecified) | 7.94 µM (active) | –
O=C(O)COc1ccc2oc3ccccc3c2c1 | – | -0.968% (inactive)
O=C(NNc1nc2ccc(Cl)cc2s1)c1cc(-c2cccs2)nc2ccccc12 | – | -18.1% (inactive)
CC(C)=CCc1ccc(O)c(=O)cc1C(C)C | – | -27.9% (inactive)
COc1ccc(NS(=O)(=O)c2ccc(NC(=O)c3ccc(CN4CCOCC4)cc3)cc2)cc1 | – | -22.5% [at 57.5 µM] (inactive)
CN(C)CCCNC(=O)/C=C/c1ccc(OCc2c(F)cccc2Cl)cc1 | – | -26.6% [at 57.5 µM] (inactive)
CC1=CC(C)(C)N2C(=O)C3(SCC(=O)N3c3ccc(F)cc3)c3cc(C)cc1c32 (stereo unspecified) | – | -24% (inactive)
